# The source made the active and inactive calls.
# Experiments:
# [1] = binders of probe aFSTL3 on microarray, primary screen, stem cell growth factor project, biochemical, small-molecule microarray, fluorescence 635/667 (AID 1064); conditions: higher = more signal;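 also: measures binding of the biotinylated anti-FSTL3 antibody to printed compounds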
# [2] = binders from COS7 lysate, DM2A8 probe, primary screen, torsin A project, cell lysate, small-molecule microarray, fluorescence 635/667 (AID 1065); conditions: higher = more signal, COS7 lysate expressing mutant human TOR1A
# [3] = binders of probe aFGF2 on microarray, primary screen, stem cell growth factor project, biochemical, small-molecule microarray, fluorescence 635/667 (AID 1067); conditions: higher = more signal;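 also: measures binding of biotinylated aFGF2 protein to printed compounds on slides; z-score merges feature fluorescence and signal-to-noise across triplicate slides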
# [4] = binders of probe aFGF10 on microarray, primary screen, stem cell growth factor project, biochemical, small-molecule microarray, fluorescence 635/667 (AID 1071); conditions: higher = more signal;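 also: score merges 667 nm spot intensity and signal to noise from triplicate slides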
# [5] = target: Neurogenic locus notch homolog protein 2 (Homo sapiens) (UniProt Q04721); experiment: Notch2 binders on small-molecule microarrays, primary screen, biochemical, small-molecule microarray, 635 nm fluorescence, stem cell growth factors (AID 1073); conditions: Notch2 binding, higher = more signal
# Chain of Neurogenic locus notch homolog protein 2 (Homo sapiens) (Q04721 whole entry, looked up, canonical isoform): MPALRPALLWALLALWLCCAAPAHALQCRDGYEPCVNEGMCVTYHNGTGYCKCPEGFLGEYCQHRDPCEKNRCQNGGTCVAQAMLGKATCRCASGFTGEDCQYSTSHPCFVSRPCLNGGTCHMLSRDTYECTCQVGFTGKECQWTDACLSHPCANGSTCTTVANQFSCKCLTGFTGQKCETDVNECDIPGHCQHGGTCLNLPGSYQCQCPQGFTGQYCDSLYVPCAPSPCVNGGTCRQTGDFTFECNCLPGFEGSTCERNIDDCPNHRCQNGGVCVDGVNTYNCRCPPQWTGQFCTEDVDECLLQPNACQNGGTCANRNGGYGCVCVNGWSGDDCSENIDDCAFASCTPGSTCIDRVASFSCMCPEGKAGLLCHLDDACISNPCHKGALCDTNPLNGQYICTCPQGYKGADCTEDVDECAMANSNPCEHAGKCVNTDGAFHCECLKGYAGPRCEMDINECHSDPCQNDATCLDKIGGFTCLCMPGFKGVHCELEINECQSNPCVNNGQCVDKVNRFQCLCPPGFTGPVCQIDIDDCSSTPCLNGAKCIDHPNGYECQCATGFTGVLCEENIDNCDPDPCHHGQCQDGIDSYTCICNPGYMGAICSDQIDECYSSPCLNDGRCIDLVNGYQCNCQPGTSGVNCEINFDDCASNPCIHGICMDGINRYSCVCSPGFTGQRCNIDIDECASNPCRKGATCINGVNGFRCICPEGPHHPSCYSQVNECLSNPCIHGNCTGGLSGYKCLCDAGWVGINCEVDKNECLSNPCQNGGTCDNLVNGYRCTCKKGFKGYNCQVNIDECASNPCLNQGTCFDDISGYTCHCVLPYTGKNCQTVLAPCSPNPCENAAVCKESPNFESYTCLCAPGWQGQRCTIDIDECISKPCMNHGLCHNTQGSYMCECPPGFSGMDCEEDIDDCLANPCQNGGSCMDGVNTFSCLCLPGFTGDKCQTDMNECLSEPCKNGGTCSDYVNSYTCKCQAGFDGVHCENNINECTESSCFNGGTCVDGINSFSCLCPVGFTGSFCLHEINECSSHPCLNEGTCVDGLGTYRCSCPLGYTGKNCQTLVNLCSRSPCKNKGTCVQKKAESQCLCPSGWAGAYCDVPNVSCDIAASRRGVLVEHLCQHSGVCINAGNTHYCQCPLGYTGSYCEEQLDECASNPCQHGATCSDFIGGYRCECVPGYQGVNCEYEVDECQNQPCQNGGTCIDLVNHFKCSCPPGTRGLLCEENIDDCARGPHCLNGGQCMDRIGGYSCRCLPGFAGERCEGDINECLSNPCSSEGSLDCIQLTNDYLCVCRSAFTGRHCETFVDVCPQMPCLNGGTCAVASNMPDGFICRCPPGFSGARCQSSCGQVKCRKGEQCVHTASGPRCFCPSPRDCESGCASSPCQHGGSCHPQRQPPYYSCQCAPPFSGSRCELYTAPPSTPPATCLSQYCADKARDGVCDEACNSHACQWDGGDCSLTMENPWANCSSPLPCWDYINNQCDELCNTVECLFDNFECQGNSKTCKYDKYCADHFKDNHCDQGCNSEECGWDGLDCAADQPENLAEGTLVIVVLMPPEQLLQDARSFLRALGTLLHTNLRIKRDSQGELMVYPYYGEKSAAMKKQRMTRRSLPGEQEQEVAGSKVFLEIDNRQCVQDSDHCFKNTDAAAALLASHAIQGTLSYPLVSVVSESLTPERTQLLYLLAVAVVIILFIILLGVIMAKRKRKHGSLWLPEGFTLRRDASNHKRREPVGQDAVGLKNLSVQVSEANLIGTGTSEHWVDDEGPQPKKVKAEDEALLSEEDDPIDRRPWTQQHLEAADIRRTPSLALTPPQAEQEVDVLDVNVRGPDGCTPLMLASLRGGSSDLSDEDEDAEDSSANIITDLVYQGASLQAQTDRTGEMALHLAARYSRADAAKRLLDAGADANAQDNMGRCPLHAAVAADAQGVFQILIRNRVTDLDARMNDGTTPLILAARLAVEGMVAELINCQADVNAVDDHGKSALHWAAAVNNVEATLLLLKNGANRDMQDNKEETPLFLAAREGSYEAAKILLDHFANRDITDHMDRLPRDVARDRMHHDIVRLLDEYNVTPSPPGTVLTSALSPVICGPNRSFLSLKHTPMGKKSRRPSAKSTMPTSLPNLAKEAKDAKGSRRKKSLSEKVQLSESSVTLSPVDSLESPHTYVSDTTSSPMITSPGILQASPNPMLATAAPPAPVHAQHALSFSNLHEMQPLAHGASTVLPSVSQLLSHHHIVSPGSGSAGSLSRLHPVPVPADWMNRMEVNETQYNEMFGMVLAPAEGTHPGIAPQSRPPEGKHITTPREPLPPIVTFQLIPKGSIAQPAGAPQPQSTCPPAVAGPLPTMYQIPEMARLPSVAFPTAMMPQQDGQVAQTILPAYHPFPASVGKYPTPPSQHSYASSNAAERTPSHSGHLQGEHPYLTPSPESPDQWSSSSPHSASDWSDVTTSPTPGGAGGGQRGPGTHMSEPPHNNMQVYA
# [6] = target: Pro-neuregulin-1, membrane-bound isoform (Homo sapiens) (UniProt Q02297); experiment: NRG1 binders on small-molecule microarrays, primary screen, psychiatric disease protein project, biochemical, small-molecule microarray, fluorescence 635/667 (AID 1075); conditions: NRG1 binding, 635 nm fluorescence, higher = more signal;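 also: score combines 667 nm spot fluorescence with signal to noise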
# [7] = system: Neuregulin-1 EGF-like domain; experiment: binders of neuregulin-1 EGF-like domain, primary screen, biochemical, small-molecule microarray, 635 nm fluorescence (AID 1081); conditions: small-molecule microarray binding, higher = more signal;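 also: binding of the protein to compounds printed on small-molecule microarray slides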
# [8] = FRG1 promoter luciferase signal modulators, primary screen, FRG1 inhibition for FSHD, cell-based, C2C12 myotubes, firefly/Renilla luciferase, luminescence (AID 1084); conditions: higher = more signal, called active from +8 up or from −8 down
# [9] = binders of probe aFST on microarray, primary screen, stem cell growth factor project, biochemical, small-molecule microarray, fluorescence 635/667 (AID 1086); conditions: higher = more signal;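 also: score merges 667 nm fluorescence with signal-to-noise of each printed compound spot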
# [10] = binders of probe aHhip on microarray, primary screen, stem cell growth factor project, biochemical, small-molecule microarray, fluorescence 635/667 (AID 1087); conditions: higher = more signal;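 also: score merges spot fluorescence at 667nm with spot signal to noise ratio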
# [11] = system: PRMT1 (protein arginine N-methyltransferase 1); experiment: PRMT1 binders on small-molecule microarrays, primary screen, biochemical, small-molecule microarray, 635 nm fluorescence (AID 1088); conditions: small-molecule microarray binding, higher = more signal;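 also: binding of Prmt1 protein to compounds spotted on small-molecule microarray slides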
# [12] = yeast growth modulation, basal conditions, primary screen, YJM789 clinical isolate, OD600, 24 h (AID 1089);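 also: growth of clinical yeast isolate S. cerevisiae YJM 789 seeded 1000 cells per well; test concentration not given here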; conditions: S. cerevisiae YJM789 growth, higher = more signal, called active from +8 up or from −8 down
# [13] = fission yeast growth modulation, primary screen, strain 972, OD600, 24 h, no modulator (AID 1090);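 also: basal condition with compound alone and no growth modifier present; test concentration not given here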; conditions: S. pombe 972 growth, higher = more signal, called active from +8 up or from −8 down
# [14] = S. cerevisiae growth modulation with rapamycin, primary screen, strain BY4716, OD600, 96 h (AID 1091); conditions: higher = more signal, called active from +8 up or from −8 down; also: test concentration not given here
# [15] = target: Torsin-1A-interacting protein 2 (Homo sapiens) (UniProt Q8NFQ8); experiment: LULL1 binders on small-molecule microarray, primary screen, cell lysate, human LULL1 lysate, 635/667 nm fluorescence (AID 1092); conditions: hLULL1 lysate binding, 635 nm fluorescence, higher = more signal;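 also: probe is lysate of COS7 cells overexpressing human LULL1; score merges per-feature 667 nm fluorescence with signal-to-noise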
# [16] = E. coli growth modulation, two-sided OD650, primary screen, E. coli filamentation project, strain DRC41, 24 h (AID 1093); conditions: OD650, 24 h, higher = more signal, called active from +8 up or from −8 down;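 also: MC1000 strain lacking acrAB efflux and sulA so SOS filamentation is blocked; test concentration not given here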
# [17] = small-molecule microarray binders of probe aLefty2, primary screen, biochemical, biotinylated probe, 635/667 nm fluorescence (AID 1094); conditions: higher = more signal;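 also: score merges spot fluorescence near 667 nm with spot signal-to-noise ratio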
# [18] = system: Noggin (protein binding on small-molecule microarray); experiment: Noggin binders on small-molecule microarray, primary screen, biochemical, 635/667 nm fluorescence (AID 1095); conditions: 635 nm fluorescence, higher = more signal;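 also: score merges 667 nm feature fluorescence with signal to noise over triplicate slides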
# [19] = target: Neurogenic locus notch homolog protein 3 (Homo sapiens) (UniProt Q9UM47); experiment: NOTCH3 binders on small-molecule microarray, primary screen, biochemical, 635/667 nm fluorescence (AID 1096); conditions: NOTCH3 binding, 635 nm fluorescence, higher = more signal
# Chain of Neurogenic locus notch homolog protein 3 (Homo sapiens) (Q9UM47 whole entry, looked up): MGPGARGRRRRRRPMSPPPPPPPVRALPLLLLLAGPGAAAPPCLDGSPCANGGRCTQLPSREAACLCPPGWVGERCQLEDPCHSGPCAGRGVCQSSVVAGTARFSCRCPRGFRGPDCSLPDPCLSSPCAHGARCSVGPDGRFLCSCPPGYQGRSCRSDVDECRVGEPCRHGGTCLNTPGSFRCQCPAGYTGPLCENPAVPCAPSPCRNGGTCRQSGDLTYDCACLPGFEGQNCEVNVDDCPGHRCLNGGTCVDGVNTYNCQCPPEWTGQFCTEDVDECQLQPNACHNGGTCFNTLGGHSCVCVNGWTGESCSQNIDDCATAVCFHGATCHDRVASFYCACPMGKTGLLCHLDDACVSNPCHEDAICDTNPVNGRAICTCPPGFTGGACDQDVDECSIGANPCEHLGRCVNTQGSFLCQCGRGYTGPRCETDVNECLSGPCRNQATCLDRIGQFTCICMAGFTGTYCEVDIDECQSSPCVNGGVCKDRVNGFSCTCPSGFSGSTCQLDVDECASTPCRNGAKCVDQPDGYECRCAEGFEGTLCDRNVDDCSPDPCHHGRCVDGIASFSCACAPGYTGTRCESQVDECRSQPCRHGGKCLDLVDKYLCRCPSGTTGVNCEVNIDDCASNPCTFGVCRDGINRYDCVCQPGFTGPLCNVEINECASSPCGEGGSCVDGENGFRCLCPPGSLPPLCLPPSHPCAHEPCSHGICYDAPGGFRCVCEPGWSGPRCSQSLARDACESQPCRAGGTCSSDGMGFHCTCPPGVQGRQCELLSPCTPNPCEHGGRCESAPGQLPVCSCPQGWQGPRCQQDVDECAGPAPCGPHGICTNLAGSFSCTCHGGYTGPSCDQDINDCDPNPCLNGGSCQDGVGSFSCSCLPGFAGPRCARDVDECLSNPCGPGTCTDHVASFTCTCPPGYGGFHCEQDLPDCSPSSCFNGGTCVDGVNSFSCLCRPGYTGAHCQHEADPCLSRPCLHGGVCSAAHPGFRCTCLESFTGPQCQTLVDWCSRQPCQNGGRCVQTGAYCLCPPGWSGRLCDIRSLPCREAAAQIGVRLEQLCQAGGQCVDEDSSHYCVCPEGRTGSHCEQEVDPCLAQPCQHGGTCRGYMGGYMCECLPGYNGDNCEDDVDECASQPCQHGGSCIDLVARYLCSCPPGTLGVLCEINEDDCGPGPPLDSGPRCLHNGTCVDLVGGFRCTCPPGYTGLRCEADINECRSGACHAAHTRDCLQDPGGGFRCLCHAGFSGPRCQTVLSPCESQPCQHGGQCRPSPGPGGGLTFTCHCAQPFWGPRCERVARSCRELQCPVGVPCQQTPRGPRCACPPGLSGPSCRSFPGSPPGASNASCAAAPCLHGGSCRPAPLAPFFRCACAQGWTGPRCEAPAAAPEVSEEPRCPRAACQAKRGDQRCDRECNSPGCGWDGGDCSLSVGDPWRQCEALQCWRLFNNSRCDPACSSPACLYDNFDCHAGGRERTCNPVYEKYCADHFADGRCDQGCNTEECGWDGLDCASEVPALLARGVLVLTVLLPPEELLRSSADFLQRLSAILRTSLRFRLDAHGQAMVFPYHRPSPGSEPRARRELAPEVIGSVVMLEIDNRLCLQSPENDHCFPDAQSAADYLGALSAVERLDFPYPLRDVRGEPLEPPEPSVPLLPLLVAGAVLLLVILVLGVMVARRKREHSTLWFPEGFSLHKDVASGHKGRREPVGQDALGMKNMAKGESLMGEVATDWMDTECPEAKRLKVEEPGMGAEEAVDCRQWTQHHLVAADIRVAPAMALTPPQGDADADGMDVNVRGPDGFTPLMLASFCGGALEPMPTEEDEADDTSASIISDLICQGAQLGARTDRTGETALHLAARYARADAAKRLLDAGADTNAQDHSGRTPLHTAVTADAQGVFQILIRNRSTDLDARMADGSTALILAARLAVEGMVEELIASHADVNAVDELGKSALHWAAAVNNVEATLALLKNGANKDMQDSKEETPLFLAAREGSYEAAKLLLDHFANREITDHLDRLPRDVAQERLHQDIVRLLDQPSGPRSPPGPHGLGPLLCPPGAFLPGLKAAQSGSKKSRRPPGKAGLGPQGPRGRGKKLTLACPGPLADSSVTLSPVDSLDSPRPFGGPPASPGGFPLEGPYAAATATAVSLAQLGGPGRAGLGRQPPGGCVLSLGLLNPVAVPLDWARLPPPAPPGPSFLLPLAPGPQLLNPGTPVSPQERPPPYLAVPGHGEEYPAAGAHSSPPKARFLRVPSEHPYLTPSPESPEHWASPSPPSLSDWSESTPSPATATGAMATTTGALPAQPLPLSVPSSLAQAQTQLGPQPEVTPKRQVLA
# [20] = small-molecule microarray binders of probe aEGFR, primary screen, biochemical, biotinylated probe, 635/667 nm fluorescence (AID 1097); conditions: higher = more signal;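 also: probe is a biotinylated anti-EGFR antibody binding compounds printed on slides; score combines fluorescence near 667 nm and signal to noise of each spot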
SMILES,composite z-score [1],composite z-score [2],composite z-score [3],composite z-score [4],composite z-score [5],composite z-score [6],composite z-score [7],z-score [8],composite z-score [9],composite z-score [10],composite z-score [11],z-score [12],z-score [13],z-score [14],composite z-score [15],z-score [16],composite z-score [17],composite z-score [18],composite z-score [19],composite z-score [20]
CCCCC(=C=CC[C@H](O)c1ccccc1OCCO)C[C@H](O)COCc1ccccc1,-0.0094,0.273,-0.12,-0.249,-0.673,0.716,0.554,-1.01 (inactive),0.324,-0.0296,-0.0855,0.115 (inactive),-0.729 (inactive),-0.659 (inactive),1.03,0.0754 (inactive),-0.145,-0.142,-0.171,-0.12
CC(C)(C)OC(=O)CC[C@]1(C(=O)NCc2ccccc2)N=C(c2ccc(OCCCO)cc2)O[C@H]1c1ccccc1,0.0895,0.8,-0.0036,1,0.979,1.94,1.23,-2.08 (inactive),1.04,-0.0645,1.55,-0.105 (inactive),0.851 (inactive),1.64 (inactive),3.71,0.0596 (inactive),-0.0354,0.798,0.97,-0.123
COCCCNC(=O)[C@]1(CCC(=O)OC(C)(C)C)N=C(c2ccc(OCCCO)cc2)O[C@@H]1c1ccccc1N=[N+]=[N-],0.0081,1.27,0.15,0.891,1.33,1.62,1.36,3.15 (inactive),1.51,0.107,1.54,-0.376 (inactive),-1.22 (inactive),0.719 (inactive),3.81,0.619 (inactive),0.0979,0.778,1.11,0.134
O=C1O[C@@H](c2ccccc2)[C@@H](c2ccccc2)N2[C@@H](c3ccc(OCCO)cc3)[C@]3(C(=O)Nc4ccc(C#CCCO)cc43)[C@@H](C(=O)N3CCCCCCC3)[C@H]12,3.26,2.28,0.702,1.12,1.36,2.02,1.18,-1.99 (inactive),3.04,2.53,1.54,1.15 (inactive),-0.507 (inactive),2.23 (inactive),3.83,0.694 (inactive),1.35,1.39,1.08,0.249
Cc1ccc(C2CC=C(C(=O)O)CN2S(=O)(=O)c2ccc(C)cc2)cc1 (stereo not given),0.004,0.157,-0.0258,0.0852,0.677,1.97,0.937,-2.06 (inactive),0.374,0.0749,0.732,0.0388 (inactive),1.02 (inactive),0.856 (inactive),2.49,-1.16 (inactive),0.0527,0.153,0.984,-0.071
CO[C@@H]1COC(=O)CCC[C@@H](C)[C@H](OC)COC(=O)[C@H](Cc2ccccc2)NC(=O)CC=C[C@H]1C,-0.0731,1.42,-0.186,-0.904,-1.13,-0.87,-1.25,0.0446 (inactive),-0.104,-0.134,-0.256,0.449 (inactive),-0.529 (inactive),-0.341 (inactive),-2.01,0.0728 (inactive),-0.178,0.76,-1.25,-0.127
C#CCCCON=C1C[C@@H](O)[C@@H](O)[C@@H]2[C@@H]3C(=O)N(c4cccc(Oc5ccccc5)c4)C(=O)[C@@H]3CC[C@@H]12,-0.456,-0.666,-0.0296,0.967,0.88,1.44,0.598,0.407 (inactive),0.319,-0.334,0.678,0.71 (inactive),0.329 (inactive),-0.426 (inactive),2.51,0.303 (inactive),-0.0961,0.376,1.1,0.0675
CN(C)CCCNC(=O)[C@@H]1c2ccccc2C(=O)N(Cc2cc(F)cc(C(F)(F)F)c2)[C@H]1c1ccc(CO)cc1,1.11,1.01,-0.0692,-0.436,0.102,1.33,1.36,-1.19 (inactive),-0.186,0.316,1.56,-0.414 (inactive),-0.627 (inactive),-0.917 (inactive),2.93,-0.66 (inactive),-0.166,-0.0315,-1.2,-0.174
CC(=O)OC[C@H]1O[C@H](CC=NOC[C@@H](C)[C@H](OCc2ccccc2)C(C)C)C=C[C@@H]1OC(C)=O,-0.0055,-0.141,-0.087,0.0055,-0.0224,-0.254,-0.712,0.183 (inactive),-0.341,-0.0645,0.7,-0.523 (inactive),-0.0269 (inactive),-1 (inactive),-0.299,-0.186 (inactive),-0.0345,0.259,-0.14,-0.0873
COc1ccc(CCNC(=O)[C@@H]2c3ccccc3C(=O)N(c3ccc(C)cn3)[C@H]2c2ccc(CO)cc2)cc1,1.18,-0.793,-0.189,-0.715,-1.85,-1.13,1.2,0.379 (inactive),-0.57,-0.0994,0.11,-1.5 (inactive),-0.436 (inactive),-1.15 (inactive),3.23,0.604 (inactive),0.121,-1.16,-1.21,-0.404
